Laboratory results reported in PubChem BioAssay.
Calls of active or inactive are those of the source.

Assays:
[1] = optical density shifts of acrAB sulA E. coli – strain DRC41, OD650, 48 h, E. coli filamentation inducer project, primary screen (AID 1152); settings: higher = more signal, called active from +8 up or from −8 down;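 also: E. coli MC1000 strain DRC41 lacking acrAB efflux pump and sulA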
[2] = probe aLefty1 binding on compound microarray – biochemical, small-molecule microarray, 635/667 nm fluorescence, primary screen (AID 1153); settings: higher = more signal;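 also: score merges spot fluorescence with signal-to-noise ratio from the scanned slide images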
[3] = plasmodial surface anion channel blockers, osmotic lysis – cell-based, P. falciparum Indochina, OD700, 1 h, primary screen (AID 1154); settings: P. falciparum Indochina infected RBC osmotic lysis, higher = more signal, called active from +8 up or from −8 down
[4] = plasmodial surface anion channel blockers, osmotic lysis – cell-based, P. falciparum Indochina, OD700, 2 h, primary screen (AID 1155);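 also: lysis reports solute entry through the parasite surface anion channel PSAC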; settings: P. falciparum Indochina infected erythrocytes, higher = more signal, called active from +8 up or from −8 down
[5] = changes in parasitized red cell lysis, either direction – P. falciparum Indochina, OD700, 3 h, PSAC antagonist project, primary screen (AID 1156); settings: P. falciparum-infected erythrocytes, osmotic lysis, higher = more signal, called active from +8 up or from −8 down
[6] = plasmodial surface anion channel blockers, osmotic lysis – cell-based, P. falciparum Indochina, OD700, 18 h, primary screen (AID 1157); settings: P. falciparum Indochina infected erythrocytes, osmotic lysis OD700, 18 h; higher = more signal, called active from +8 up or from −8 down
[7] = S6 kinase pathway phospho-S6 level changes – cell-based, A549, cytoblot, luminescence, serum-stimulated, primary screen (AID 1158); settings: 5 h, higher = more signal;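 also: serum-stimulated A549 lung adenocarcinoma cells; signal is phosphorylated S6 detected by cytoblot immunostaining with HRP secondary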
[8] = molecular target: NADPH oxidase 2 (Homo sapiens) (UniProt P04839); assay: compounds shifting NOX2 Amplex Red fluorescence – cell-based, HEK293-NOX2, PMA-stimulated, NOX inhibitor project, primary screen (AID 1159); settings: 45 min, higher = more signal, called active from +8 up or from −8 down; also: test concentration not given here
[9] = molecular target: NADPH oxidase 4 (Homo sapiens) (UniProt Q9NPH5); assay: compounds shifting NOX4 Amplex Red fluorescence – cell-based, HEK293-NOX4, tetracycline-induced, NOX inhibitor project, primary screen (AID 1160); settings: HEK293-NOX4, Amplex Red H2O2 fluorescence, 45 min; higher = more signal, called active from +8 up or from −8 down
[10] = molecular target: NADPH oxidase 5 (Homo sapiens) (UniProt Q96PH1); assay: compounds shifting NOX5 Amplex Red fluorescence – cell-based, HEK293-NOX5, NOX inhibitor project, primary screen (AID 1161); settings: HEK293-NOX5, ionomycin, 45 min, higher = more signal
[11] = compound effects on lung adenocarcinoma cell viability – A549, calcein-AM fluorescence, 48 h, basal, profiling panel (AID 1162); settings: higher = more signal; also: test concentration not given here
[12] = compound effects on differentiated 3T3-L1 adipocyte viability – cell-based, 3T3-L1 adipocytes, calcein-AM fluorescence, 48 h, basal, profiling panel (AID 1163); settings: 3T3-L1 adipocytes viability, higher = more signal; also: test concentration not given here
[13] = compound effects on hepatocellular carcinoma cell viability – HepG2, calcein-AM fluorescence, 48 h, basal, profiling panel (AID 1164); settings: higher = more signal; also: test concentration not given here
[14] = compound effects on multiple myeloma cell viability – MM1S, calcein-AM fluorescence, 48 h, basal, profiling panel (AID 1165); settings: higher = more signal;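 also: viability of MM1S multiple myeloma cells under basal unstimulated conditions; test concentration not given here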
[15] = calcein-AM signal in unstimulated myeloma cells – cell-based, calcein-AM fluorescence, 48 h, PK04 Diversity Set, profiling panel (AID 1166); settings: RPMI8226 myeloma viability, higher = more signal;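 also: cells grown under basal conditions without added stimulus; test concentration not given here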
[16] = JC-1 mitochondrial signal, unstimulated HepG2 cells – cell-based, JC-1 fluorescence, 24 h, 100 nL compound, profiling panel (AID 1167); settings: HepG2 mitochondrial potential, higher = more signal; also: test concentration not given here
[17] = JC-1 mitochondrial signal, unstimulated adipocytes – cell-based, JC-1 fluorescence, 3T3-L1 adipocytes, 24 h, 100 nL compound, profiling panel (AID 1168); settings: JC-1 mitochondrial fluorescence, higher = more signal, called active from +8 up or from −8 down; also: test concentration not given here
[18] = JC-1 mitochondrial signal, unstimulated myeloma cells – cell-based, JC-1 fluorescence, RPMI8226, 24 h, 100 nL compound, profiling panel (AID 1169); settings: JC-1 mitochondrial potential fluorescence, higher = more signal; also: test concentration not given here
[19] = JC-1 mitochondrial signal, unstimulated MM1S myeloma – cell-based, JC-1 fluorescence, 24 h, 100 nL compound, profiling panel (AID 1170); settings: MM1S mitochondrial potential, higher = more signal; also: test concentration not given here
[20] = resazurin metabolic signal in A549 cells – cell-based, resazurin fluorescence, 24 h, PK04 Diversity Set, profiling panel (AID 1171); settings: A549 viability, higher = more signal, called active from +8 up or from −8 down; also: test concentration not given here

Chain of NADPH oxidase 2 (Homo sapiens) (P04839 whole entry, looked up): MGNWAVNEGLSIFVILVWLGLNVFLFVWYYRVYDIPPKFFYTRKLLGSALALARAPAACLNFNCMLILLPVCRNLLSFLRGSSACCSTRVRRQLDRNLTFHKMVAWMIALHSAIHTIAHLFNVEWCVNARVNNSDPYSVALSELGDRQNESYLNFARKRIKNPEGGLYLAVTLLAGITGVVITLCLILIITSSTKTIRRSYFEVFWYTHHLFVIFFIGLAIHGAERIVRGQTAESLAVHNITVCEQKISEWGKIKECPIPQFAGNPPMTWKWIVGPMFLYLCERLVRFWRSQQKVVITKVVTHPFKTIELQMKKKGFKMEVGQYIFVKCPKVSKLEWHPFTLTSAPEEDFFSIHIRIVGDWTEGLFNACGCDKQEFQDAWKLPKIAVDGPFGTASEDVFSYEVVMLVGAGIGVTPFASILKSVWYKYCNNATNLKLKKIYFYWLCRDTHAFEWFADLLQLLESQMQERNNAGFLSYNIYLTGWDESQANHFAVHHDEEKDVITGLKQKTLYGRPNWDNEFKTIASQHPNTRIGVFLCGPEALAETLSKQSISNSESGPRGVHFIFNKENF
Chain of NADPH oxidase 5 (Homo sapiens) (Q96PH1 whole entry, looked up): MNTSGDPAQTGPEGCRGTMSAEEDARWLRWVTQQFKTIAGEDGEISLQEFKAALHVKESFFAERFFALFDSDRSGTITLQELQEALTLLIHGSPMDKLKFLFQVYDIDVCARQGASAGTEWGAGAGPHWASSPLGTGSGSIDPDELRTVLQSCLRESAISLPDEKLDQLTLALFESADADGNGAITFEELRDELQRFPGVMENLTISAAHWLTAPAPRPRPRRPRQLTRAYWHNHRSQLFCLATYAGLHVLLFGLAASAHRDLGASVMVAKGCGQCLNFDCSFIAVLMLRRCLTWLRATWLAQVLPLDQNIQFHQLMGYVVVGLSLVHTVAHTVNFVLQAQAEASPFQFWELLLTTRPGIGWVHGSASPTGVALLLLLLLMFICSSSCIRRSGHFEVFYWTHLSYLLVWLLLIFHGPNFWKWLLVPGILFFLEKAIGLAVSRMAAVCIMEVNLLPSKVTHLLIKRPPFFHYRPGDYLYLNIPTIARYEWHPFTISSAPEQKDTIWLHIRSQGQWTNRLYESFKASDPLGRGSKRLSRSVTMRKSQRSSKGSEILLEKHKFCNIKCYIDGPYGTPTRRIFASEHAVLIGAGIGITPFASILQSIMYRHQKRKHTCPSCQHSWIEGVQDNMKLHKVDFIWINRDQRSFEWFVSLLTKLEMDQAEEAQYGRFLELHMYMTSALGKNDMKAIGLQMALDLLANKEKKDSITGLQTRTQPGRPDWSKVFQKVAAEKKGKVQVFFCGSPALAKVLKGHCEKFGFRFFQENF
Chain of NADPH oxidase 4 (Homo sapiens) (Q9NPH5 whole entry, looked up): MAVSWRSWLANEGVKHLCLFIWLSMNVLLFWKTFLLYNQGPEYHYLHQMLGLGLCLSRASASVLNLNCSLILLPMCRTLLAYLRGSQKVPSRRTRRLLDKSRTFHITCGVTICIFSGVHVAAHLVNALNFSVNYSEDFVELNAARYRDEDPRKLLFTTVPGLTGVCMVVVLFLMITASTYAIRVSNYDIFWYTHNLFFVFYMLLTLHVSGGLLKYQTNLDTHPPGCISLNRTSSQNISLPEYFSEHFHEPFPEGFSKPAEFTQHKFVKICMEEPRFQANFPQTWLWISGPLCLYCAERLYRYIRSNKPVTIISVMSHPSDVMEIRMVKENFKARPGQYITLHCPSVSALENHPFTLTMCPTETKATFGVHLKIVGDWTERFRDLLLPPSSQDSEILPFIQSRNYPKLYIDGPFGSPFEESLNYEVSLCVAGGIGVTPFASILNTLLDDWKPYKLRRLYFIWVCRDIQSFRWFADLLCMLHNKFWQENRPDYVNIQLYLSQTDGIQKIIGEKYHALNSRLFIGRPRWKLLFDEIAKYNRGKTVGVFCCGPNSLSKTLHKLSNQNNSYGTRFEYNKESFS

## CCCC=C(CCC)[C@@H](NS(=O)(=O)c1ccc(Cl)cc1)c1ccc(C(=O)OC)cc1
[1]
  z-score: -1.01 (inactive)
[2]
  composite z-score: 0.523
[3]
  z-score: -0.556 (inactive)
[4]
  z-score: -0.914 (inactive)
[5]
  z-score: -0.338 (inactive)
[6]
  z-score: -1.93 (inactive)
[7]
  z-score: 0.631
[8]
  z-score: 0.0199 (inactive)
[9]
  z-score: 0.249 (inactive)
[10]
  z-score: 1.39
[11]
  z-score: -1.18
[12]
  z-score: 0.391
[13]
  z-score: -0.845
[14]
  z-score: 0.48
[15]
  z-score: -0.595
[16]
  z-score: -1.07
[17]
  z-score: -0.542 (inactive)
[18]
  z-score: -0.906
[19]
  z-score: -0.98
[20]
  z-score: 0.475 (inactive)

## NC(=O)[C@@H]1[C@H]2C(=O)O[C@H](c3ccccc3)[C@H](c3ccccc3)N2[C@H](c2ccc(OCCO)cc2)[C@@]12C(=O)Nc1ccc(C#CC3=CCCCC3)cc12
[1]
  z-score: 1.96 (inactive)
[2]
  composite z-score: 0.189
[3]
  z-score: 3 (inactive)
[4]
  z-score: 0.651 (inactive)
[5]
  z-score: -1.59 (inactive)
[6]
  z-score: -0.198 (inactive)
[7]
  z-score: 1.1
[8]
  z-score: 0.814 (inactive)
[9]
  z-score: 0.68 (inactive)
[10]
  z-score: 2.3
[11]
  z-score: -0.985
[12]
  z-score: 1.06
[13]
  z-score: -3.51
[14]
  z-score: -3.28
[15]
  z-score: -4.06
[16]
  z-score: -2.81
[17]
  z-score: 0.396 (inactive)
[18]
  z-score: -0.834
[19]
  z-score: -1.71
[20]
  z-score: -1.01 (inactive)

## CC(=CC1CCCCC1)[C@@H](NC(=O)c1cccnc1)c1ccc(-c2ccccc2)cc1
[1]
  z-score: -2.67 (inactive)
[2]
  composite z-score: 0.188
[3]
  z-score: 1.85 (inactive)
[4]
  z-score: 0.943 (inactive)
[5]
  z-score: -0.0465 (inactive)
[6]
  z-score: 0.348 (inactive)
[7]
  z-score: -0.849
[8]
  z-score: -1.27 (inactive)
[9]
  z-score: -2.55 (inactive)
[10]
  z-score: -0.0302
[11]
  z-score: -1.3
[12]
  z-score: -0.671
[13]
  z-score: -1.63
[14]
  z-score: -2.15
[15]
  z-score: -2.59
[16]
  z-score: -2.99
[17]
  z-score: -1.26 (inactive)
[18]
  z-score: 0.597
[19]
  z-score: -0.462
[20]
  z-score: 1.49 (inactive)

## O=C1NC(=O)C2C1C=CC(C(O)c1ccc(-c3ccccc3)s1)N2Nc1ccc(Cl)cc1Cl (stereo not given)
[1]
  z-score: -2.23 (inactive)
[2]
  composite z-score: -0.141
[3]
  z-score: 2.29 (inactive)
[4]
  z-score: 1.58 (inactive)
[5]
  z-score: -0.666 (inactive)
[6]
  z-score: 1.07 (inactive)
[7]
  z-score: -1.09
[8]
  z-score: 0.964 (inactive)
[9]
  z-score: -3.15 (inactive)
[10]
  z-score: -0.664
[11]
  z-score: -1.95
[12]
  z-score: -0.901
[13]
  z-score: -2.13
[14]
  z-score: -3.61
[15]
  z-score: -3.05
[16]
  z-score: -2.92
[17]
  z-score: -1.08 (inactive)
[18]
  z-score: -0.983
[19]
  z-score: -0.247
[20]
  z-score: -1.65 (inactive)

## COC(=O)c1c(CC[C@@H](CO)NC(=O)NCCc2c[nH]c3ccccc23)oc(C(=O)Cc2ccccc2)c1C(=O)OC
[1]
  z-score: 0.659 (inactive)
[2]
  composite z-score: -0.423
[3]
  z-score: 7.43 (inactive)
[4]
  z-score: -0.0918 (inactive)
[5]
  z-score: -0.366 (inactive)
[6]
  z-score: -1.01 (inactive)
[7]
  z-score: 0.814
[8]
  z-score: -2.09 (inactive)
[9]
  z-score: -1.16 (inactive)
[10]
  z-score: -0.595
[11]
  z-score: -0.22
[12]
  z-score: 1.12
[13]
  z-score: -0.496
[14]
  z-score: 0.49
[15]
  z-score: 0.459
[16]
  z-score: -1.27
[17]
  z-score: -0.484 (inactive)
[18]
  z-score: 0.636
[19]
  z-score: 0.0389
[20]
  z-score: 0.926 (inactive)

## COC(=O)[C@@]1(Cc2ccc(F)cc2)[C@H]2c3cc(C(=O)N(C)C)n(Cc4cc(C)n(C)n4)c3C[C@H]2CN1C(=O)c1ccccc1
[1]
  z-score: -1.48 (inactive)
[2]
  composite z-score: 0.0576
[3]
  z-score: 0.797 (inactive)
[4]
  z-score: 0.364 (inactive)
[5]
  z-score: 0.0419 (inactive)
[6]
  z-score: 0.495 (inactive)
[7]
  z-score: -0.438
[8]
  z-score: 0.743 (inactive)
[9]
  z-score: -0.354 (inactive)
[10]
  z-score: -0.329
[11]
  z-score: -0.492
[12]
  z-score: -0.202
[13]
  z-score: -0.395
[14]
  z-score: -0.9
[15]
  z-score: -0.528
[16]
  z-score: 0.635
[17]
  z-score: -1.01 (inactive)
[18]
  z-score: -0.12
[19]
  z-score: 0.203
[20]
  z-score: -0.759 (inactive)

## C=CCNC(=O)[C@@H]1[C@H]2C(=O)O[C@H](c3ccccc3)[C@H](c3ccccc3)N2[C@H](c2ccc(OCCO)cc2)[C@@]12C(=O)N(C(=O)OCCOC)c1ccc(C#CCC(C(=O)OC)C(=O)OC)cc12
[1]
  z-score: -0.314 (inactive)
[2]
  composite z-score: 0.404
[3]
  z-score: 7.08 (inactive)
[4]
  z-score: 1.72 (inactive)
[5]
  z-score: -0.211 (inactive)
[6]
  z-score: 0.581 (inactive)
[7]
  z-score: -0.0943
[8]
  z-score: 2.26 (inactive)
[9]
  z-score: 1.2 (inactive)
[10]
  z-score: 1.37
[11]
  z-score: -0.906
[12]
  z-score: 0.445
[13]
  z-score: -0.713
[14]
  z-score: -1.85
[15]
  z-score: -1.34
[16]
  z-score: 0.366
[17]
  z-score: 0.0731 (inactive)
[18]
  z-score: -0.799
[19]
  z-score: -1.16
[20]
  z-score: 0.185 (inactive)

## COC(=O)C[C@H]1O[C@@H](CCc2ccccc2)[C@@H](C)[C@@H]1[Si](C)(C)c1ccc(OC)cc1
[1]
  z-score: -0.95 (inactive)
[2]
  composite z-score: -0.188
[3]
  z-score: 2.54 (inactive)
[4]
  z-score: 0.719 (inactive)
[5]
  z-score: -0.0062 (inactive)
[6]
  z-score: -0.0887 (inactive)
[7]
  z-score: 0.0216
[8]
  z-score: 1.34 (inactive)
[9]
  z-score: -0.0337 (inactive)
[10]
  z-score: -2.06
[11]
  z-score: 1.47
[12]
  z-score: 1.27
[13]
  z-score: -0.755
[14]
  z-score: -0.843
[15]
  z-score: -3.97
[16]
  z-score: 0.453
[17]
  z-score: -0.0941 (inactive)
[18]
  z-score: -1.12
[19]
  z-score: -0.0681
[20]
  z-score: 0.989 (inactive)

## [N-]=[N+]=Nc1ccccc1[C@H]1OC(c2ccc(OCCCO)cc2)=N[C@@]1(Cc1ccccc1)C(=O)N1CCOCC1
[1]
  z-score: -0.388 (inactive)
[2]
  composite z-score: 0.342
[3]
  z-score: 30.8 (active)
[4]
  z-score: 30.6 (active)
[5]
  z-score: 2.96 (inactive)
[6]
  z-score: 9.58 (active)
[7]
  z-score: -0.0055
[8]
  z-score: -1.29 (inactive)
[9]
  z-score: 1.27 (inactive)
[10]
  z-score: 1.13
[11]
  z-score: -1.59
[12]
  z-score: 0.539
[13]
  z-score: -1.12
[14]
  z-score: -2.4
[15]
  z-score: -3.94
[16]
  z-score: -0.273
[17]
  z-score: 0.598 (inactive)
[18]
  z-score: -1.09
[19]
  z-score: -2.67
[20]
  z-score: -2.74 (inactive)
